From PubChem BioAssay
TEAD-YAP block = TEAD-YAP interaction inhibition, primary screen, TEAD-YAP interaction inhibitor project, luminescence, HEK-TIYL cells; TEAD-Gal4/YAP UAS-luciferase luminescence; inhibition, % at 9.12 µM; 640,000 tested, 1.4% active; in the data active = inhibition above about 32%;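 note: 0% = median of test compound wells and 100% = reference inhibitor wells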
MITF primary = MITF inhibitors, primary screen, biochemical, AlphaScreen, human; Microphthalmia-associated transcription factor (Homo sapiens), O75030; AlphaScreen MITF homodimerization, bead proximity signal; inhibition, % at 2.6 µM; 650,000 tested, 0.91% active; in the data active = inhibition above about 50%;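 note: 0% = vehicle wells with protein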
Target sequence (O75030 whole entry, looked up): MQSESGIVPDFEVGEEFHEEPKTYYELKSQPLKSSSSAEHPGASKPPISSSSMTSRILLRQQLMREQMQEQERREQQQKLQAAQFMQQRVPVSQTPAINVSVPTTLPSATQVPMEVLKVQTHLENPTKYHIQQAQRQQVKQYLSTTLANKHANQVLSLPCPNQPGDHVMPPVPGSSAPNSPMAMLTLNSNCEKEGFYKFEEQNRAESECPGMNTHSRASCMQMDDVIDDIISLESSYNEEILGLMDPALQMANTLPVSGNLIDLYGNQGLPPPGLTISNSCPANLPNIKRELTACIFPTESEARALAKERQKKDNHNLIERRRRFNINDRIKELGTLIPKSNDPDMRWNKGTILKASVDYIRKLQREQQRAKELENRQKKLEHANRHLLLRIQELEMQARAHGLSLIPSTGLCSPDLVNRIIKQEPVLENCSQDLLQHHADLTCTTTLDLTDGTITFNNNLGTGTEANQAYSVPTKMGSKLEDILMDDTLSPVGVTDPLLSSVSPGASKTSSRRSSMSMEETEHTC
GPR151 ag = activators of human GPR151, primary screen, cell-based, PathHunter beta-arrestin, luminescence; G-protein coupled receptor 151 (Homo sapiens), Q8TDV0; PathHunter beta-arrestin GPR151 cells; activation, % at 11.2 µM; 650,000 tested, 1% active; in the data active = activation above about 4.9%;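 note: 0% = median of compound wells and 100% = cells with positive control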
FBW7 activator = FBW7 E3 ligase activators, primary screen, biochemical, AlphaScreen, human | F-box/WD repeat-containing protein 7 (Homo sapiens), Q969H0 | AlphaScreen FBW7–phospho-cyclin E peptide binding, activator screen | normalized activity (activation), % at 26.1 µM | 650,000 tested, 0.13% active | AID 1259310, 2017; in the data active = normalized activity above about 1.9%;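 note: purified mutant Fbw7 with reduced substrate affinity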
GPR151 confirm = GPR151 activators, triplicate retest, confirmation, cell-based, PathHunter beta-arrestin, luminescence | shares compounds with GPR151 ag | GPR151 PathHunter beta-arrestin cells, 90 min; % of EA-reagent control over plate median | activation, % at 11.2 µM | 6,700 tested, under 10 active;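 active = mean percent activation across replicates above the confirmation screen cutoff of 4.91%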
GPR119 ag = GPR119 activators in beta-arrestin cells, counter-screen for GPR151 activator project, cell-based, PathHunter beta-arrestin, luminescence, triplicate. shares compounds with GPR151 ag. 90 min; 0 = compound-well median, 100 = enzyme-acceptor control. activation, % at 11.2 µM. 6,700 tested, 0.3% active;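 active = mean percent activation in the counterscreen above 29.09%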;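 note: counterscreen on off-target GPR119 to flag nonselective hits from the GPR151 activator screen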
* hit, by the source's call. In the library only some 3.5% were active in any assay of this set; here they are far more common.

`O=C1NC(NS(=O)(=O)c2ccccc2)(C(F)(F)F)C(=O)N1c1ccc(Cl)cc1` (stereo not drawn) gave TEAD-YAP block 4, MITF primary -7, GPR151 ag 5.9*, FBW7 activator 0, GPR151 confirm 0 and GPR119 ag 11.
`O=C(CSC(=S)N1CCCCC1)c1ccc([N+](=O)[O-])cc1` gave TEAD-YAP block -32, MITF primary 20, GPR151 ag 6.1*, FBW7 activator 0, GPR151 confirm 0 and GPR119 ag -5.
`Cc1cnc(Nc2ccncn2)nc1NC1CCN(Cc2ccccc2)CC1` gave TEAD-YAP block 24, MITF primary -12, GPR151 ag -3 and FBW7 activator 0.
CCN(CC)S(=O)(=O)c1ccc(OC)c(NS(=O)(=O)c2cccc([N+](=O)[O-])c2)c1 was read as TEAD-YAP block 0, MITF primary 24, GPR151 ag 6.2*, FBW7 activator 0, GPR151 confirm 0 and GPR119 ag 4.
For CCc1ccc(N2C(=O)NC(=O)/C(=C\c3ccc(I)o3)C2=O)cc1 the results were TEAD-YAP block -1, MITF primary 14, GPR151 ag 1 and FBW7 activator 1.
For COc1ccccc1C(=O)Oc1coc(CSc2nc(C)cs2)cc1=O the results were TEAD-YAP block 10, MITF primary -13, GPR151 ag 7.5*, FBW7 activator 0, GPR151 confirm -1 and GPR119 ag -5.
`CCc1ccc(/C=N/NC(=O)c2ccoc2C)cc1` gave TEAD-YAP block 23, MITF primary 8, GPR151 ag -9 and FBW7 activator 0.
Screening CC12CCC(C(=O)Nc3ccc(F)c(F)c3)(CC1=O)C2(C)C (stereo not drawn) returned TEAD-YAP block 13, MITF primary -28, GPR151 ag 8.8*, FBW7 activator 0, GPR151 confirm 0 and GPR119 ag 0.
COCCNc1nc(SCC(=O)NCCc2ccc(S(N)(=O)=O)cc2)nc2ccccc12 was read as TEAD-YAP block 0, MITF primary 3, GPR151 ag 4.9*, FBW7 activator 0, GPR151 confirm -1 and GPR119 ag -12.
For Cc1ccccc1CSCCNS(=O)(=O)c1ccccc1[N+](=O)[O-] the results were TEAD-YAP block 0, MITF primary -7, GPR151 ag 5.9*, FBW7 activator 0, GPR151 confirm 0 and GPR119 ag -5.
Screening Cc1ccc(C)c(C(=O)N(C)Cc2ccccc2)c1 returned TEAD-YAP block 0, MITF primary -5, GPR151 ag 1 and FBW7 activator 0.
For Cc1c(C(=O)N/N=C/c2cccc([N+](=O)[O-])c2)[nH]c2c([N+](=O)[O-])cccc12 the results were TEAD-YAP block -7, MITF primary 1, GPR151 ag 5.2*, FBW7 activator 0, GPR151 confirm 0 and GPR119 ag -9.
For Cc1nn(Cc2ccccc2Cl)c(Cl)c1/C=C/C(=O)OCC#N the results were TEAD-YAP block -23, MITF primary 3, GPR151 ag 10*, FBW7 activator 0, GPR151 confirm -1 and GPR119 ag 1.
`CCN(CC)c1ccc(/C=N/NC(=O)c2ccccc2Cl)c(O)c1` gave TEAD-YAP block 1, MITF primary 8, GPR151 ag 7.3*, FBW7 activator 0, GPR151 confirm 0 and GPR119 ag -8.
`COc1cc(-c2nc3sc4c(c3c(=O)[nH]2)CCCC4)ccc1OCCOc1ccc(C)c(C)c1` gave TEAD-YAP block 0, MITF primary 4, GPR151 ag 5.7*, FBW7 activator 0, GPR151 confirm -1 and GPR119 ag -1.
COc1ccccc1NC1CC(=O)N(c2cccc(Cl)c2)C1=O (stereo not drawn) was read as TEAD-YAP block -9, MITF primary 2, GPR151 ag 9.1*, FBW7 activator 0, GPR151 confirm 0 and GPR119 ag 4.
CC1(C)C(c2ccco2)=[N+]([O-])C2(CCCCCC2=O)N1O (stereo not drawn) was read as TEAD-YAP block 0, MITF primary -2, GPR151 ag 7.7*, FBW7 activator 0, GPR151 confirm 0 and GPR119 ag 14.
`CCOC(=O)C1=C(c2ccccc2)NC(SC)=C(C#N)C1c1cccnc1` (stereo not drawn) gave TEAD-YAP block 8, MITF primary 1, GPR151 ag 1 and FBW7 activator 0.
Cc1ccc(CNC(=O)c2cc3c(=O)n4cccc(C)c4nc3n(C)c2=N)cc1 was read as TEAD-YAP block 1, MITF primary 6, GPR151 ag 11*, FBW7 activator 0, GPR151 confirm 0 and GPR119 ag 0.
For CCONC(=Nc1ccccc1OC)c1nonc1N the results were TEAD-YAP block -1, MITF primary -9, GPR151 ag 0 and FBW7 activator 0.
For N#Cc1ccc(CSC2=Nc3ccccc3C3CC=NN23)cc1 (stereo not drawn) the results were TEAD-YAP block -3, MITF primary 11, GPR151 ag -1 and FBW7 activator 0.
CCCCNC(=O)c1ccc2c(c1)N(Cc1ccccc1)C(=O)CS2=O (stereo not drawn) was read as TEAD-YAP block -6, MITF primary -1, GPR151 ag 0 and FBW7 activator 0.
Screening CN(Cc1ccccc1)C(=O)c1nc2ccccn2c1CNCCN1CCCCC1 returned TEAD-YAP block 9, MITF primary 16, GPR151 ag 0 and FBW7 activator 0.
For O=C(N1CCCCCC1)N1c2ccccc2Sc2ccccc21 the results were TEAD-YAP block -3, MITF primary 3, GPR151 ag 0 and FBW7 activator 0.
O=C(Nc1ccccc1)C12CC3CCC(CC(C3)C1)C2 was read as TEAD-YAP block -1, MITF primary 23, GPR151 ag -2 and FBW7 activator 0.
Screening CC(/C=C/c1ccccc1)=N\NC(=O)Cc1ccccc1 returned TEAD-YAP block 1, MITF primary 11, GPR151 ag -2 and FBW7 activator 0.
For COc1ccc(C(=O)/C=C/c2cccc(F)c2)cc1 the results were TEAD-YAP block -46, MITF primary -3, GPR151 ag 1 and FBW7 activator -1.
CCN(CC)c1ccc(C(NC(=O)C(C)C)c2cc(Cl)c3cccnc3c2O)cc1 (stereo not drawn) was read as TEAD-YAP block 1, MITF primary 8, GPR151 ag -2 and FBW7 activator 0.
For COc1cc(OC)c(CN2CCC(CO)(CCOc3ccccc3)CC2)c(OC)c1 the results were TEAD-YAP block 11, MITF primary 9, GPR151 ag 5.4*, FBW7 activator 0, GPR151 confirm -1 and GPR119 ag -12.
